Source: PubChem (several laboratories)
PfHsp90 set2 – inhibits growth of yeast expressing Plasmodium falciparum Hsp90; 310,000 tested, 0.32% active; inhibition, % at 9.4 µM; AID 504621; S. cerevisiae expressing PfHsp90, BacTiter-Glo ATP, 48 h; yeast lacking PDR1 and PDR3 efflux regulators;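 active means every replicate shows inhibition above about 80%, whatever the replicate mean, limit read from the data; inconclusive means mean inhibition reaches the set limit but some replicate falls short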
SKKanGAS inh – SKKanGAS growth inhibition. S. pyogenes SKKanGAS, kanamycin growth, BacTiter-Glo, 6 h. inhibition, % at 7.5 µM. 300,000 tested, 1.3% active. AID 1662;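 active means mean replicate score, as percent of positive control median, at least 50; inconclusive means mean below 50 but one replicate at or above 50; inactive means mean and every replicate below 50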;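 further: strain carries kanamycin resistance gene driven by streptokinase promoter and grows in 40 µg/ml kanamycin; loss of luminescence reflects streptokinase promoter inhibition or plain growth inhibition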
TIM10 inh – inhibits growth of TIM10 yeast strain. S. cerevisiae TIM10 strain growth, BacTiter-Glo luminescence, 24 h. inhibition, % at 10 µM. 330,000 tested, 1.4% active. AID 463195;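 active means inhibition of 40% or more at the single tested concentration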;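 further: wild-type TIM10 isogenic control strain grown at permissive 25 °C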
tim23-1 inh – tim23-1 yeast growth inhibition; inhibition, % at 20 µM; 330,000 tested, 1.3% active; S. cerevisiae tim23-1 growth, BacTiter-Glo luminescence, 24 h;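 active means growth inhibition of the mutant yeast at or above 50%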;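 further: temperature-sensitive mutant grown at 25 °C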
tim10-1 inh – inhibits growth of tim10-1 mutant yeast; S. cerevisiae tim10-1 ts strain growth, BacTiter-Glo, 24 h; inhibition, % at 20 µM; 330,000 tested, 2.2% active;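 active means inhibition of at least 40%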;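 further: mutant grown at 25 °C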
Calb FLC – C. albicans growth modulation with fluconazole | C. albicans CaCi-2 (fluconazole-resistant clinical isolate) + fluconazole, Alamar Blue growth, 48 h | growth inhibition, % (concentration not given with the values) | 300,000 tested, 0.57% active;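 active means growth inhibition above about 58% in most replicates, limit read from the data, passing the limit was not always enough; inconclusive means exactly half the replicates above a set limit; inactive means most replicates below a set limit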;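 further: all wells also contain fluconazole at 8 µg/ml as a sub-toxic cotreatment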
tim10-1 confirm – tim10-1 yeast growth inhibition, confirmed; shares compounds with tim10-1 inh; S. cerevisiae tim10-1 ts strain growth, BacTiter-Glo, 24 h; inhibition, % at 20 µM; 7,400 tested, 56% active; AID 463213;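 active means inhibition of yeast growth at or above a set limit in either of two repeat tests at 20 µM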;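 further: tim10-1 mutant grown at permissive 25 °C to find synthetic lethal compounds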
Of the large screens only hits and unclear results are named; the others gave an inactive call (follow-up assays come after a bar, where shown). Hits are enriched below; roughly 4.7% of the tested compounds scored in any of these assays.

COc1ccc(C(=O)Nc2ccc(Cl)cc2C(=O)NCc2ccco2)cc1OC	tim10-1 inh 42.7 | tim10-1 confirm inactive
Cc1cccc(-c2noc(CNC(=O)c3ccc4c(c3)OCO4)n2)c1	none
CN1CCN(S(=O)(=O)c2ccc(Br)c3nsnc23)CC1	tim10-1 inh 46 (no result: PfHsp90 set2) | tim10-1 confirm inactive
Cc1ccc(S(=O)(=O)c2nc(S(C)(=O)=O)sc2N2CCC(C)CC2)cc1	tim10-1 inh 46 | tim10-1 confirm inactive
NC(=S)N/N=C/c1coc2ccc(O)cc2c1=O	none
CC(=O)NC(c1ccco1)c1cc(F)c2cccnc2c1O (stereo unspecified)	none (no result: SKKanGAS inh, Calb FLC)
CCCN(CC(=O)Nc1ccccc1C)C(=O)CC(NC(=O)c1ccccc1)c1ccccc1 (stereo unspecified)	none
C=CCOc1ccccc1/C=c1\sc2nc(=O)c(C)nn2c1=O	tim10-1 inh 44.8 (no result: SKKanGAS inh) | tim10-1 confirm 50.5
Cc1ccc([N+](=O)[O-])cc1NC(=O)CN(C(=O)c1ccccc1Cl)C1CCCCC1	tim10-1 inh 40 | tim10-1 confirm inactive
Cn1c(CC(=O)Nc2ccccc2)cc2ccccc21	none
CCOC(=O)C1=CC[C@H]2c3c(c4ccccc4n3C)C(=O)C1N2C(=O)OC(C)(C)C	none (no result: SKKanGAS inh, Calb FLC)
Cc1cc(C)n(S(=O)(=O)c2ccc(F)cc2)n1	none
CCc1nnc(NC(=O)CCC(=O)NC2CCCCCCC2)s1	none
Cc1ccc(N(CC(=O)Nc2cccc(Cl)c2C)S(C)(=O)=O)cc1	none
COc1ccc(CNS(=O)(=O)c2c(C(=O)N3CCCCCC3)c(C)n(C)c2C)cc1	none
O=C(NC(NNc1ccc([N+](=O)[O-])cc1)(C(F)(F)F)C(F)(F)F)c1ccccc1Cl	tim10-1 inh 47.5 (no result: PfHsp90 set2) | tim10-1 confirm inactive
COc1cccc(NCc2ccc([N+](=O)[O-])s2)c1	tim10-1 inh 41 | tim10-1 confirm inactive
O=[N+]([O-])c1ccc(N=Nc2ccc(O)cc2O)cc1	SKKanGAS inh inconclusive, tim10-1 inh 59 | tim10-1 confirm 44
O=C(c1cc(-c2ccncc2)nc2ccc(Cl)cc12)N1CCN(Cc2ccc3c(c2)OCO3)CC1	none
Clc1cccc(/C=N\Nc2nccs2)c1	tim10-1 inh 47.6 | tim10-1 confirm inactive
COc1ccc2[nH]cc(CCNC(=O)Nc3ccccc3C)c2c1	none
COc1ccc(CCC(=O)OCC(=O)Nc2c(C)n(C)n(-c3ccccc3)c2=O)cc1	none (no result: PfHsp90 set2, SKKanGAS inh, Calb FLC)
CC(/C=N/n1c(-c2cccnc2)n[nH]c1=S)=C\c1ccccc1	none
COc1ccccc1C(=O)N/N=C(\C)c1ccc(NC(=O)Cc2ccccc2)cc1	none
COc1ccccc1-c1nnc(Sc2nc([N+](=O)[O-])nn2C)o1	tim10-1 inh 48 (no result: PfHsp90 set2) | tim10-1 confirm 42
COC(=O)c1ccc(CN2CCCC(CO)(Cc3ccc(F)cc3F)C2)cc1 (stereo unspecified)	none
C1=CCN(Cc2ccccc2)C1	none (no result: Calb FLC)
O=C(NC(=S)Nc1ccc(N2CCOCC2)cc1)c1cccc(Cl)c1	tim10-1 inh 41 | tim10-1 confirm inactive
CN(C)CCN(C(=O)/C=C/c1cccs1)c1nc2ccc(F)cc2s1	tim10-1 inh 44 | tim10-1 confirm 35
CN1/C(=C\C(=O)c2ccco2)c2ccccc2CC1(C)C	tim10-1 inh 47 | tim10-1 confirm inactive
O=C(c1cc(-c2cccnc2)nc2ccc(Br)cc12)N1CCN(c2ncccn2)CC1	tim10-1 inh 45.5 | tim10-1 confirm inactive
FC(F)(F)c1cccc(NC(=S)NCc2ccc(Cl)cc2)c1	SKKanGAS inh 73, tim10-1 inh 43 | tim10-1 confirm inactive
Cc1cc(C)n(S(=O)(=O)c2cc(Cl)ccc2Cl)n1	tim10-1 inh 40 | tim10-1 confirm inactive
CCCc1ccc(OC(=O)c2cccs2)cc1	none
Oc1[nH]c2ccccc2c1N=Nc1nc2ccccc2s1	none
O=C(Nc1nc2ccc(F)cc2s1)c1cccs1	tim10-1 inh 41.4 | tim10-1 confirm 31.9
O=c1c2c(-c3cccs3)csc2ncn1/N=C/c1ccc(OC(F)F)cc1	tim10-1 inh 46.6 | tim10-1 confirm 38.8
Cc1nc2c(Cl)c(C)nn2c2c1CCC2	tim10-1 inh 41.1 (no result: PfHsp90 set2) | tim10-1 confirm inactive
O=C(Nc1nc2ccccc2n1CCN1CCOCC1)c1cn(-c2ccccc2)nc1-c1ccccc1	SKKanGAS inh 85, tim10-1 inh 42 | tim10-1 confirm 32
O=C(c1ccccc1)N1N=C(c2ccccc2)CC1c1ccccc1 (stereo unspecified)	none
Nc1cc(-c2ccccc2)nn1S(=O)(=O)c1ccc(Br)cc1	none
Cc1ccc(/C=N\NC(=O)COc2ccc(C)cc2[N+](=O)[O-])cc1	none
CN(C1CCCCC1)S(=O)(=O)c1ccc(S(=O)(=O)N(CC(=O)Nc2ccccc2)C2CC2)cc1	none
c1ccc(-c2cc(-c3nnc4n3N=C(c3ccc5ccccc5c3)CS4)[nH]n2)cc1	tim10-1 inh 48 | tim10-1 confirm inactive
N#C/C(=C\c1ccncc1)C(=O)Nc1ccc(C(=O)O)cc1	none
COc1ccc(NS(=O)(=O)c2ccc3oc4ccccc4c3c2)cn1	tim10-1 inh 44 | tim10-1 confirm 36
C/C(=N\NC(=S)Nc1ccc(C)c(C)c1)c1ccc(N2CCOCC2)cc1	tim10-1 inh 40.7 | tim10-1 confirm inactive
O=S(=O)(N/N=C1/CCCc2ccccc21)c1ccc(Br)cc1	tim10-1 inh 42 | tim10-1 confirm inactive
COc1cccc(CN2CC(C(=O)N(C)CCCC3CCCC3)CCC2=O)c1 (stereo unspecified)	none
C/C(=N\Nc1nc(N2CCCCCC2)nc(N2CCCCCC2)n1)c1ccccc1	SKKanGAS inh 59, tim10-1 inh 40 | tim10-1 confirm inactive
Cc1cc(S(=O)(=O)N2CCCC(N3CCOCC3)C2)c(C)cc1Cl (stereo unspecified)	none
CN(Cc1ccccc1)Cc1nc2c(c(=O)n(C)c(=O)n2C)n1Cc1ccc(Cl)cc1	tim10-1 inh 40.3 | tim10-1 confirm inactive
CCOC(=O)c1sc(NNC(=O)c2ccc(C)cc2)nc1C	none
COc1cc(/C=C2\N=C(c3c(-c4ccccc4)noc3C)OC2=O)ccc1OC(C)=O	none
Cc1ccc(CNC(=O)c2ccccc2NC(=O)C2=CSCCO2)cc1	none | tim10-1 confirm inactive
Cc1ccc2c(c1)CCCN2C(=O)c1cc2ccccc2oc1=O	tim10-1 inh 43 | tim10-1 confirm 44
COc1cccc(-c2csc(N3CCN(C(=S)Nc4ccccc4Cl)CC3)n2)c1	tim10-1 inh 44 | tim10-1 confirm 34
COc1ccc(C(=O)O/N=C(\N)Cc2cccs2)cc1OC	none
O=[N+]([O-])c1ccc(N2CCc3ccccc3C2)cc1	tim10-1 inh 55 | tim10-1 confirm 43
